# Where “and” joins values, the source holds several entries; their conditions need not be identical. Equal entries are not always repeated. A number with no mark means an inactive call. Results filed as inconclusive are left out. Where a call stands in place of a potency, no number is given. Calls of active or inactive are those of the source. Unless noted, calls follow the shape of the dose curve; as a rule, active = well fitted curve in the direction sought with a large enough effect in the repeat runs; inconclusive = weak or mixed curves; inactive = no such curve, though single readings can be large; an effect the other way counts as inactive or inconclusive.
# Assays:
# [1] = qHTS assay to identify small molecule agonists of the estrogen receptor alpha (ER-alpha) signaling pathway in the presence of an antagonist - cell viability counter screen (AID 1259386);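 also: cells exposed to compounds for 22 h at 37 °C before the viability read; nearly all actives have a fitted effect of over 30% in size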; also: potency is read from the fitted curve at half-maximal effect
# Method in brief: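 The test measures whether compounds kill ER-alpha reporter cells (VM7Luc4E2) under antagonist co-treatment (ICI-182,780, 10.0nM). Fluorescence from CellTiter-Fluor is read after a 22hr exposure.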
# [2] = target: Progesterone receptor (Homo sapiens) (UniProt P06401); test: qHTS assay to identify small molecule agonists of the progesterone receptor (PR) signaling pathway (AID 1346784; calls by dose curve; also: nearly all actives have a fitted effect of over 30% in size)
# Method in brief: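 Fluorescence from LiveBLAzer B/G FRET substrate cleavage (2 hr, RT) reported PR activation in PR-UAS-bla HEK 293T cells treated 16 hr at 37C/5% CO2 with compounds; medium contained 2% charcoal-stripped FBS.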
# [3] = target: Progesterone receptor (Homo sapiens) (UniProt P06401); test: qHTS assay to identify small molecule antagonists of the progesterone receptor (PR) signaling pathway (AID 1346795; active = well fitted inhibition curve with a large enough effect in the signal ratio in the repeat runs, not every such curve was filed as active; the % refers to the signal ratio; also: potency is read from the fitted curve at half-maximal effect)
# Method in brief: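 Fluorescence intensity measured 2 hr after adding beta-lactamase FRET substrate to PR-UAS-bla HEK293T cells that had been co-treated 16 hr with compound and 1 nM R5020 (final concentration) in 2% charcoal-stripped FBS.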
# [4] = qHTS assay to identify small molecule antagonists of the progesterone receptor (PR) signaling pathway - cell viability counter screen (AID 1346798); also: nearly all actives have a fitted effect of over 50% in size; also: potency is read from the fitted curve at half-maximal effect
# Method in brief: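 CellTiter-Glo luminescence; PR-UAS-bla HEK293T, 3,000 cells/well; compound + R5020, 16 hr, 37C/5% CO2; 30 min RT before read.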
# [5] = qHTS assay to identify small molecule agonists of the progesterone receptor (PR) signaling pathway - cell viability counter screen (AID 1346799; calls by dose curve; also: nearly all actives have a fitted effect of over 45% in size)
# Method in brief: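 In parallel with the beta-lactamase readout, cytotoxicity toward PR-UAS-bla HEK293T cells was measured by CellTiter-Glo luminescence following 16 hr compound incubation in 2% charcoal-stripped FBS medium.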
# [6] = qHTS assay to identify small molecule antagonists of the TGF-beta/Smad signaling pathway - cell viability counter screen (AID 1346824); also: nearly all actives have a fitted effect of over 50% in size
# Method in brief: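 Cytotoxicity counter-screen run in the same wells as the beta-lactamase Smad reporter read: CellTiter-Glo luminescence after 30 min at room temperature. HEK 293T SBE-bla cells had 5 hr compound exposure at 37 C with TGF-beta1 (0.25 ng/mL stock).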
# [7] = qHTS assay to identify small molecule agonists of the TGF-beta/Smad signaling pathway - cell viability counter screen (AID 1346829); also: top concentration of the series differs between compounds; nearly all actives have a fitted effect of over 45% in size
# Method in brief: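 Here the cytotoxicity of library compounds is measured in SBE-bla HEK 293T cells treated for 5 hr, using CellTiter-Glo added to wells already read for the beta-lactamase reporter.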
# [8] = qHTS assay to identify small molecule agonists of the TGF-beta/Smad signaling pathway (AID 1346859; active = well fitted activation curve with a large enough effect in the signal ratio in the repeat runs, not every such curve was filed as active; the % refers to the signal ratio; also: series mostly up to about 77 µM)
# Method in brief: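 After overnight seeding, SBE-bla HEK 293T cells are dosed with compounds in DMSO and kept 5 hr at 37 C, 5% CO2. LiveBLAzer-type FRET substrate is then applied for 2 hr at room temperature.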
# [9] = Human pregnane X receptor (PXR) small molecule agonists, qHTS cell viability counter screen (AID 1346977); also: nearly all actives have a fitted effect of over 50% in size; also: potency is read from the fitted curve at half-maximal effect
# Method in brief: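 Viability counter screen: CellTiter-Fluor signal in PXR-Luc HepG2 cells, 24hr compound exposure, 37C, 5% CO2.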
# [10] = Caspase-3/7 induction in HepG2 cells by small molecules, qHTS assay (AID 1346978); also: nearly all actives have a fitted effect of over 15% in size
# Method in brief: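 Caspase-3/7 induction was measured by Caspase-Glo 3/7 luminescence (30 min, room temperature) after a 17 hr compound exposure of wild-type HepG2 cells seeded at 2,000 per well and pre-incubated 5 hr.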
# [11] = Caspase-3/7 induction in CHO-K1 cells by small molecules, qHTS cell viability counter screen (AID 1346979); also: nearly all actives have a fitted effect of over 35% in size; also: potency is read from the fitted curve at half-maximal effect
# Method in brief: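 Viability readout by fluorescence (CellTiter-Fluor) on wild-type CHO-K1 cells exposed for 16hr at 37C and 5% CO2 to compounds delivered in DMSO; reagent incubated 1hr before reading.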
# [12] = Caspase-3/7 induction in CHO-K1 cells by small molecules, qHTS assay (AID 1346980); also: nearly all actives have a fitted effect of over 15% in size
# Method in brief: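 Luminescent Caspase-Glo 3/7 read (30min, room temperature) quantified apoptosis induction. Cells were wild-type CHO-K1, treated with compound for 17hr at 37 C and 5% CO2.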
# [13] = Caspase-3/7 induction in HepG2 cells by small molecules, qHTS cell viability counter screen (AID 1346981); also: nearly all actives have a fitted effect of over 30% in size; also: potency is read from the fitted curve at half-maximal effect
# Method in brief: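 Treatment of HepG2 cells with DMSO-delivered compounds ran 16 hr at 37 C following a 5-hr pre-incubation of 2,000 cells/well. CellTiter-Fluor fluorescence, read after 1 hr, served as the viability measure in a qHTS format.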
# [14] = target: Nuclear receptor subfamily 1 group I member 2 (Rattus norvegicus) (UniProt Q9R1A7); test: Rat pregnane X receptor (rPXR) activation by small molecules, qHTS assay (AID 1346983); settings: rPXR luciferase reporter cells, One-Glo luminescence, 24 h; max activation: hits give high values; also: nearly all actives have a fitted effect of over 20% in size
# Method in brief: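 Luminescent readout (One-Glo luciferase, 30 min room temperature) followed 24 hr compound treatment at 37 C of rPXR cells plated 2,000 per well and preincubated 5hr; qHTS format with compounds delivered in DMSO.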
# [15] = target: Acetylcholinesterase (Homo sapiens) (UniProt P22303); test: Acetylcholinesterase (AChE) small molecule antagonists: colormetric cell-based qHTS assay (AID 1347395; calls by dose curve; also: nearly all actives have a fitted effect of over 30% in size; also: potency is read from the fitted curve at half-maximal effect)
# Method in brief: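 Homogeneous whole-cell format. SH-SY5Y cells seeded overnight, dosed with compound (30 min, 37 C, 5% CO2), then given DTNB/acetylthiocholine cocktail for 90 min at 37 C; colorimetric signal.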
# [16] = target: Acetylcholinesterase (Homo sapiens) (UniProt P22303); test: Acetylcholinesterase (AChE) small molecule antagonists: enzyme-based qHTS assay (AID 1347397; calls by dose curve; also: nearly all actives have a fitted effect of over 55% in size; also: potency is read from the fitted curve at half-maximal effect); settings: Potency: AChE enzyme activity inhibition
# Method in brief: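 Colorimetric DTNB readout of acetylthiocholine hydrolysis, 10 min at room temperature, after 30 min room-temperature exposure of 50 mU/mL recombinant human enzyme to compound; DMSO vehicle control.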
# [17] = target: Thyrotropin-releasing hormone receptor (Homo sapiens) (UniProt P34981); test: qHTS assay to identify small molecule agonists of the thyrotropin-releasing hormone receptor (TRHR) signaling pathway (AID 1346891; calls by dose curve;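 also: HEK293 cells expressing TRHR with calcium dye readout; series mostly up to about 58 µM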)
# Method in brief: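 Compounds were tested as agonists at 15 concentrations, in triplicate, on TRHR-Hek293 cells; calcium-sensitive dye fluorescence was recorded for 3 min following addition.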
# [18] = target: Nuclear receptor subfamily 1 group I member 2 (Homo sapiens) (UniProt O75469); test: Human pregnane X receptor (PXR) small molecule agonists, qHTS assay (AID 1346982); also: nearly all actives have a fitted effect of over 35% in size
# Method in brief: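 Stable HepG2 line reporting PXR-mediated CYP3A4 expression via luciferase. Treatment: 24 hr with compounds in DMSO at 37 C. Detection: ONE-Glo luminescence.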
# [19] = target: Thyrotropin-releasing hormone receptor (Homo sapiens) (UniProt P34981); test: qHTS assay to identify small molecule antagonists of the thyrotropin-releasing hormone receptor (TRHR) signaling pathway (AID 1346877; active = well fitted inhibition curve with a large enough effect in the repeat runs, not every such curve was filed as active; also: series mostly up to about 51 µM)
# Method in brief: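 Overnight-plated (18 h, 37 °C) HEK293 cells expressing TRHR were dye-loaded 2 h, treated with compound, then stimulated with TRH at 1 nM final. Fluorescence intensity was captured every second for 3 min.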
# [20] = target: Nuclear receptor subfamily 1 group I member 2 (Homo sapiens) (UniProt O75469); test: Human pregnane X receptor (PXR) activation by small molecules, qHTS assay (AID 1346985); also: nearly all actives have a fitted effect of over 40% in size
# Method in brief: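 DPX-2 cells (HepG2 co-transfected with a PXR response element and a CYP3A4-promoter luciferase construct) were seeded at 2,000 per well, rested 5 hr at 37C, then exposed to DMSO-dissolved compounds for 24 hr. Activation was read as luciferase luminescence.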
# Nuclear receptor subfamily 1 group I member 2 (Rattus norvegicus), sequence (Q9R1A7 whole entry, looked up): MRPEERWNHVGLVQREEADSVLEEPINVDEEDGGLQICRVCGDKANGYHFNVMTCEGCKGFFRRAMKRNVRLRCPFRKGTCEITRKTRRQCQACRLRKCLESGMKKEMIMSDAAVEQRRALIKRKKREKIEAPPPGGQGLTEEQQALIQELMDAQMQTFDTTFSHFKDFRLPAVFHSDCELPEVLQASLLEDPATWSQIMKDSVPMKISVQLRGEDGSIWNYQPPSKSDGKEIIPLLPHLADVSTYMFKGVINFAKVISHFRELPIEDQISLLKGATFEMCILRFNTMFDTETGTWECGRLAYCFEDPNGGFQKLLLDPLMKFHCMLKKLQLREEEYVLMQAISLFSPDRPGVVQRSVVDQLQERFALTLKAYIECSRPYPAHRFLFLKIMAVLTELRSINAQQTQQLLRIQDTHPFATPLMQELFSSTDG
# Progesterone receptor (Homo sapiens), sequence (P06401 whole entry, looked up): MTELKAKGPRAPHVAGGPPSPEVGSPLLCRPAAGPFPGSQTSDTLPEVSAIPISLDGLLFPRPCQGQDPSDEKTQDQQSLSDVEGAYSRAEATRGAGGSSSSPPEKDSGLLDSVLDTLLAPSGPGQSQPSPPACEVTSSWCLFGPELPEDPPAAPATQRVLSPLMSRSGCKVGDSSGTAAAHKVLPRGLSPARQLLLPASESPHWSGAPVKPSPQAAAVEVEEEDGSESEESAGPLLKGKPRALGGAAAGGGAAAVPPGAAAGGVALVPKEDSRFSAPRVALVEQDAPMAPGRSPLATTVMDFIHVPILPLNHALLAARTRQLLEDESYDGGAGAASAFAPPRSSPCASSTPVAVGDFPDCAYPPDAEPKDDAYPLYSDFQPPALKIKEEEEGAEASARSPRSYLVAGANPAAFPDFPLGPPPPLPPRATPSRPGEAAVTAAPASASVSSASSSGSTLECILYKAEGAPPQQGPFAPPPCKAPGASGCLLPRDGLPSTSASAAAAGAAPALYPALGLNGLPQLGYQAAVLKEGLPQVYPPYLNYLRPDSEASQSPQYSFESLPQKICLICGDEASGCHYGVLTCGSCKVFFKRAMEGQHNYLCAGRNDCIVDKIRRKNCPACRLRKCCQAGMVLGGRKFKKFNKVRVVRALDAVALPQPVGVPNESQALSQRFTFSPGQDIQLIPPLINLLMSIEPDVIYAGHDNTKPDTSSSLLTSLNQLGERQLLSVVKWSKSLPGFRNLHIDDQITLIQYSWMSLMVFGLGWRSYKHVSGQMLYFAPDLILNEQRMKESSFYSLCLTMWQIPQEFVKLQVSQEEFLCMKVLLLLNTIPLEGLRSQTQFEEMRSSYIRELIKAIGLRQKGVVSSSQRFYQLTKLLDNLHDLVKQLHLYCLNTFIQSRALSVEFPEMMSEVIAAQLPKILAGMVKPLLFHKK
# Acetylcholinesterase (Homo sapiens), sequence (P22303 whole entry, looked up): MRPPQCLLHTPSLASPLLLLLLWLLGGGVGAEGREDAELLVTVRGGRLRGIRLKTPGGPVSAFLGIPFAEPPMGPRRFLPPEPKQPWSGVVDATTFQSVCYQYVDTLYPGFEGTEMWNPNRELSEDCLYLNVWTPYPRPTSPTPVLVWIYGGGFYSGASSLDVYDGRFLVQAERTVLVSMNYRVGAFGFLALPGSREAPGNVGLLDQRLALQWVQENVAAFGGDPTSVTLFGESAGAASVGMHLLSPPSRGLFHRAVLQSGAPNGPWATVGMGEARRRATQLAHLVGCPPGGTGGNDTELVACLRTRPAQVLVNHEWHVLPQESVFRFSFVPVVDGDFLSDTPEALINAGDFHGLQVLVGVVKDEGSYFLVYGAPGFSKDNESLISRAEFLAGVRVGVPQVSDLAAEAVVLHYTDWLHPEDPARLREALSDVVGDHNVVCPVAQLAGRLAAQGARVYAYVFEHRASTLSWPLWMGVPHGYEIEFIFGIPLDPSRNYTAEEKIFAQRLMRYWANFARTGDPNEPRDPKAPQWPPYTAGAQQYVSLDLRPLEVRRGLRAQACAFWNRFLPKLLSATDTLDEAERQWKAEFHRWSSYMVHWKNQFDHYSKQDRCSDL
# Nuclear receptor subfamily 1 group I member 2 (Homo sapiens), sequence (O75469 whole entry, looked up): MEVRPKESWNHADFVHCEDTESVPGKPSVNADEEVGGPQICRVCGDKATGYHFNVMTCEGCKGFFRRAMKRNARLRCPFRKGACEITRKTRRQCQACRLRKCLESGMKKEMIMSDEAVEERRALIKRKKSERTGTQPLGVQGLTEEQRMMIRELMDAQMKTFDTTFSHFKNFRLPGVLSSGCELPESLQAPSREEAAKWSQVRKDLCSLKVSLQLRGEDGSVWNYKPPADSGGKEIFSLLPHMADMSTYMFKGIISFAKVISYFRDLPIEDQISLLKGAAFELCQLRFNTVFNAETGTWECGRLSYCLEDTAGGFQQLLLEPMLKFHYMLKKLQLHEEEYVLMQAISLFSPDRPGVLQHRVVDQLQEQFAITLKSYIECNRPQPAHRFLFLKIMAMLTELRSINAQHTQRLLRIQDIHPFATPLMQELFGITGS
# Thyrotropin-releasing hormone receptor (Homo sapiens), sequence (P34981 whole entry, looked up): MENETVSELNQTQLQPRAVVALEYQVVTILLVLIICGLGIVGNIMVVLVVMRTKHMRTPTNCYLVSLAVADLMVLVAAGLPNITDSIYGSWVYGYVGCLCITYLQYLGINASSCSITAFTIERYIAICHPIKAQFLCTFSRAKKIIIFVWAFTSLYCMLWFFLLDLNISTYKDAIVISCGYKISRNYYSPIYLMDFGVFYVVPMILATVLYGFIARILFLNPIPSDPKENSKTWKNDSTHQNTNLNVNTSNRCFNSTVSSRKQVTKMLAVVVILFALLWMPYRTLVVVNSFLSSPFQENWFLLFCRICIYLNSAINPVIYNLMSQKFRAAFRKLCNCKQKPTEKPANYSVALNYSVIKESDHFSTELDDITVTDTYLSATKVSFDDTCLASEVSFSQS
SMILES,Potency [1],Potency [2],Potency [3],Potency [4],Potency [5],Potency [6],Potency [7],outcome [8],Potency [9],Potency [10],Potency [11],Potency [12],Potency [13],max activation [14],Potency [15],Potency [16],Potency [17],Potency [18],Potency [19],Potency [20]
C=CCN1CC[C@]23c4c5ccc(O)c4O[C@H]2C(=O)CC[C@@]3(O)[C@H]1C5,inactive,inactive,inactive,inactive,inactive,inactive,inactive,inactive,inactive,inactive,inactive,inactive,inactive,-2.21% and -3.34%,,,,,,
Nc1ccc(N=Nc2ccc(-c3ccc(N=Nc4c(S(=O)(=O)O)cc5cc(S(=O)(=O)O)c(N=Nc6ccccc6)c(O)c5c4N)cc3)cc2)c(N)c1,15.7 µM (active),inactive,inactive,inactive,inactive,inactive,inactive,inactive,17.6 µM (active),inactive,17.6 µM (active),inactive,19.7 µM (active),,inactive,inactive,,,,
CN1C[C@H](CNC(=O)OCc2ccccc2)C[C@@H]2c3cccc4c3c(cn4C)C[C@H]21,inactive,inactive,inactive,,,inactive,inactive,inactive,26.6 µM (active),inactive,,inactive,inactive,,3.47 µM (active),7.76 µM (active),inactive,inactive,,
CCCCCCCCOC(=O)c1ccc(C(=O)OCCCCCCCC)c(C(=O)OCCCCCCCC)c1,inactive,inactive,inactive,27.6 µM (active),inactive,,inactive,inactive,inactive,inactive,inactive,inactive,inactive,,inactive,inactive,inactive,inactive,inactive,
CCCCNP(N)(N)=S,inactive,inactive,inactive,,inactive,inactive,inactive,inactive,inactive,inactive,inactive,inactive,inactive,,inactive,inactive,inactive,inactive,inactive,
Cl/C=C\Cl,inactive,inactive,inactive,,inactive,inactive,inactive,inactive,inactive,inactive,inactive,inactive,,,inactive,inactive,inactive,inactive,inactive,
O=C(O)C(F)(F)C(F)(F)C(F)(F)C(F)(F)C(F)(F)C(F)(F)C(F)(F)C(F)(F)C(F)(F)F,inactive,inactive,inactive,inactive,inactive,inactive,inactive,inactive,inactive,inactive,inactive,inactive,inactive,,inactive,inactive,,inactive,,
Cn1sc(Cl)cc1=O,inactive,inactive,inactive,,,inactive,inactive,inactive,inactive,inactive,inactive,inactive,inactive,-5.85%,inactive,inactive,inactive,inactive,inactive,inactive
C[C@H]1CNCCc2ccc(Cl)cc21,inactive,inactive,inactive,inactive,,inactive,inactive,inactive,inactive,inactive,inactive,inactive,inactive,,inactive,inactive,inactive,inactive,,
CC(C)N(CCC(C(N)=O)(c1ccccc1)c1ccccn1)C(C)C (centres undefined),inactive,inactive,inactive,inactive,inactive,inactive,inactive,inactive,inactive,inactive,inactive,inactive,inactive,-7.32%,inactive,inactive,,,,
C=CCOC(C)=O,inactive,inactive,1.91 µM (active),,inactive,inactive,inactive,inactive,inactive,inactive,inactive,inactive,inactive,,inactive,inactive,inactive,inactive,inactive,
ClCCCCBr,inactive,inactive,inactive,inactive,,inactive,inactive,inactive,inactive,inactive,inactive,inactive,inactive,,inactive,inactive,inactive,inactive,inactive,
C/C=C/C=O,inactive,inactive,inactive,inactive,inactive,inactive,inactive,inactive,inactive,inactive,inactive,inactive,inactive,,inactive,inactive,,inactive,,
C=CC(=O)OCCCCO,inactive,inactive,inactive,inactive,inactive,inactive,inactive,,inactive,inactive,54.5 µM (active),inactive,,,inactive,inactive,inactive,inactive,inactive,
ClCC(Br)CBr (centres undefined),inactive,inactive,inactive,,inactive,inactive,inactive,inactive,inactive,inactive,inactive,inactive,inactive,,inactive,inactive,,inactive,,
CC(C)O.CC(C)O.OCCN(CCO)CCO.OCCN(CCO)CCO.[Ti],inactive,inactive,inactive,,inactive,inactive,inactive,inactive,inactive,inactive,inactive,inactive,inactive,,inactive,inactive,,inactive,,
COC(=O)c1cncn1C(C)c1ccccc1 (centres undefined),inactive,inactive,inactive,inactive,,inactive,inactive,inactive,inactive,inactive,inactive,inactive,inactive,,inactive,inactive,,inactive,,
CN1[C@@H]2CC[C@H]1CC(OC(=O)c1cc(Cl)cc(Cl)c1)C2 (some centres undefined),inactive,inactive,inactive,,,inactive,inactive,inactive,,inactive,inactive,inactive,inactive,,,inactive,inactive,inactive,inactive,
